Holding throughout (assay): PBM; 200 nM protein, PBS
Conditions in all cases: dsDNA, one strand shown

Experiment [1] addresses T1, NKX2-4 (Homo sapiens, UniProt Q9H2Z4 175-261, P217L).
T1 sequence: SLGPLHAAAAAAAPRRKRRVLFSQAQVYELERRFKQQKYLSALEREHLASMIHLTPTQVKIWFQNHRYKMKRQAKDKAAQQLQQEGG

The target of experiment [2] is T2, NKX2-4 (Homo sapiens, UniProt Q9H2Z4 175-261, T231S).
T2 sequence: T1 sequence with L43P, T57S

The target of experiment [3] is T3, NKX2-4 (Homo sapiens, UniProt Q9H2Z4 175-261).
T3 sequence: T1 sequence with L43P

The target in experiment [4] is T4, NKX2-4 (Homo sapiens, UniProt Q9H2Z4 175-261, R246Q).
T4 sequence: T1 sequence with L43P, R72Q

Experiment [5] addresses NKX3-2 (Homo sapiens, UniProt P78367 192-278, P234S).
Experiment [6] concerns the target NKX3-2 (Homo sapiens, UniProt P78367 192-278).
Experiment [7] deals with T5, NKX2-6 (Homo sapiens, UniProt A6NCS4 118-204, F151L).
T5 sequence: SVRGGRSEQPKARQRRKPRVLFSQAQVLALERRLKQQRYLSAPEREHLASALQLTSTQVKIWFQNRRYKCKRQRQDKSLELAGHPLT

The source of these data is paper PMC11006913.

Numbering of substitutions follows the chain as printed.

Sequence of NKX3-2 (Homo sapiens, UniProt P78367 192-278) (P78367 192-278): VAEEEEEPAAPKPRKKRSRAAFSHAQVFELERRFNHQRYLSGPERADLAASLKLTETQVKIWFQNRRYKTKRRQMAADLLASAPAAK
Sequence of NKX3-2 (Homo sapiens, UniProt P78367 192-278, P234S) (P78367 192-278 P234S): as the sequence (P78367 192-278) above, with P43S counted along it

Take CCGGCTCA: the binding signal in experiment [1] is 9.54 upbm affinity estimate (log intensity, higher = more binding, comparable within an allelic series); in experiment [2], 9.64 upbm affinity estimate (log intensity, higher = more binding, comparable within an allelic series); in experiment [3] it was 9.59 upbm affinity estimate (log intensity, higher = more binding, comparable within an allelic series); in experiment [4], 9.56 upbm affinity estimate (log intensity, higher = more binding, comparable within an allelic series).

As to AAAGTAGC, the binding signal in experiment [1] was 11.5 upbm affinity estimate (log intensity, higher = more binding, comparable within an allelic series); in experiment [2], 11.9 upbm affinity estimate (log intensity, higher = more binding, comparable within an allelic series); in experiment [3], 11.5 upbm affinity estimate (log intensity, higher = more binding, comparable within an allelic series); in experiment [4] it was 11.7 upbm affinity estimate (log intensity, higher = more binding, comparable within an allelic series).

Consider GGTACTCA, for which the binding signal in experiment [1] is 12.5 upbm affinity estimate (log intensity, higher = more binding, comparable within an allelic series); in experiment [2], 12.9 upbm affinity estimate (log intensity, higher = more binding, comparable within an allelic series); in experiment [3], 12.4 upbm affinity estimate (log intensity, higher = more binding, comparable within an allelic series); in experiment [4] it was 12.9 upbm affinity estimate (log intensity, higher = more binding, comparable within an allelic series); in experiment [5], 12.5 upbm affinity estimate (log intensity, higher = more binding, comparable within an allelic series); in experiment [6] it was 12.6 upbm affinity estimate (log intensity, higher = more binding, comparable within an allelic series).

Take ACATGCAG: the binding signal in experiment [1] is 9.48 upbm affinity estimate (log intensity, higher = more binding, comparable within an allelic series); in experiment [2] it was 9.63 upbm affinity estimate (log intensity, higher = more binding, comparable within an allelic series); in experiment [3], 9.52 upbm affinity estimate (log intensity, higher = more binding, comparable within an allelic series); in experiment [4], 9.48 upbm affinity estimate (log intensity, higher = more binding, comparable within an allelic series).

Turning to ACCGTCTG, the binding signal in experiment [1] is 9.6 upbm affinity estimate (log intensity, higher = more binding, comparable within an allelic series); in experiment [2] it was 9.59 upbm affinity estimate (log intensity, higher = more binding, comparable within an allelic series); in experiment [3], 9.56 upbm affinity estimate (log intensity, higher = more binding, comparable within an allelic series); in experiment [4] it was 9.61 upbm affinity estimate (log intensity, higher = more binding, comparable within an allelic series).

With CACTTCAC, the binding signal in experiment [1] is 12.5 upbm affinity estimate (log intensity, higher = more binding, comparable within an allelic series); in experiment [2] it was 12.8 upbm affinity estimate (log intensity, higher = more binding, comparable within an allelic series); in experiment [3], 12.3 upbm affinity estimate (log intensity, higher = more binding, comparable within an allelic series); in experiment [4], 12.9 upbm affinity estimate (log intensity, higher = more binding, comparable within an allelic series); in experiment [7], 10.7 upbm affinity estimate (log intensity, higher = more binding, comparable within an allelic series).

For ACTCATAG, the binding signal in experiment [1] was 11.7 upbm affinity estimate (log intensity, higher = more binding, comparable within an allelic series); in experiment [2] it was 11.8 upbm affinity estimate (log intensity, higher = more binding, comparable within an allelic series); in experiment [3], 11.6 upbm affinity estimate (log intensity, higher = more binding, comparable within an allelic series); in experiment [4], 11.9 upbm affinity estimate (log intensity, higher = more binding, comparable within an allelic series).

GCTATAGC: the binding signal in experiment [1] is 9.92 upbm affinity estimate (log intensity, higher = more binding, comparable within an allelic series); in experiment [2] it was 9.98 upbm affinity estimate (log intensity, higher = more binding, comparable within an allelic series); in experiment [3], 9.84 upbm affinity estimate (log intensity, higher = more binding, comparable within an allelic series); in experiment [4], 9.91 upbm affinity estimate (log intensity, higher = more binding, comparable within an allelic series).

Consider CACTCTTA, for which the binding signal in experiment [1] was 12.3 upbm affinity estimate (log intensity, higher = more binding, comparable within an allelic series); in experiment [2], 12.7 upbm affinity estimate (log intensity, higher = more binding, comparable within an allelic series); in experiment [3], 12.3 upbm affinity estimate (log intensity, higher = more binding, comparable within an allelic series); in experiment [4] it was 12.8 upbm affinity estimate (log intensity, higher = more binding, comparable within an allelic series); in experiment [5] it was 12.5 upbm affinity estimate (log intensity, higher = more binding, comparable within an allelic series); in experiment [6] it was 12.6 upbm affinity estimate (log intensity, higher = more binding, comparable within an allelic series).

Regarding AGACTGAC, the binding signal in experiment [1] is 9.52 upbm affinity estimate (log intensity, higher = more binding, comparable within an allelic series); in experiment [2] it was 9.58 upbm affinity estimate (log intensity, higher = more binding, comparable within an allelic series); in experiment [3], 9.63 upbm affinity estimate (log intensity, higher = more binding, comparable within an allelic series); in experiment [4], 9.64 upbm affinity estimate (log intensity, higher = more binding, comparable within an allelic series).

Take GCACTACA: the binding signal in experiment [1] was 11.7 upbm affinity estimate (log intensity, higher = more binding, comparable within an allelic series); in experiment [2], 11.7 upbm affinity estimate (log intensity, higher = more binding, comparable within an allelic series); in experiment [3], 11.6 upbm affinity estimate (log intensity, higher = more binding, comparable within an allelic series); in experiment [4], 11.9 upbm affinity estimate (log intensity, higher = more binding, comparable within an allelic series).

Turning to ACGCCTTG, the binding signal was 9.82 upbm affinity estimate (log intensity, higher = more binding, comparable within an allelic series) in experiment [1]; 9.81 upbm affinity estimate (log intensity, higher = more binding, comparable within an allelic series) in experiment [2]; 9.74 upbm affinity estimate (log intensity, higher = more binding, comparable within an allelic series) in experiment [3]; 9.73 upbm affinity estimate (log intensity, higher = more binding, comparable within an allelic series) in experiment [4].
